Among all 2,400 compounds or so, about 750 (31%) were called active. The list shows a part of the results. Unmarked numbers belong to inactive results.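 Rule for the calls: active = median signal gain over dofetilide-blocked control wells reaching their mean plus 3 SD, so readout 1 at least 0; inactive = the rest.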

Voltage-gated inwardly rectifying potassium channel KCNH2 (Homo sapiens), sequence (Q12809 whole entry, looked up): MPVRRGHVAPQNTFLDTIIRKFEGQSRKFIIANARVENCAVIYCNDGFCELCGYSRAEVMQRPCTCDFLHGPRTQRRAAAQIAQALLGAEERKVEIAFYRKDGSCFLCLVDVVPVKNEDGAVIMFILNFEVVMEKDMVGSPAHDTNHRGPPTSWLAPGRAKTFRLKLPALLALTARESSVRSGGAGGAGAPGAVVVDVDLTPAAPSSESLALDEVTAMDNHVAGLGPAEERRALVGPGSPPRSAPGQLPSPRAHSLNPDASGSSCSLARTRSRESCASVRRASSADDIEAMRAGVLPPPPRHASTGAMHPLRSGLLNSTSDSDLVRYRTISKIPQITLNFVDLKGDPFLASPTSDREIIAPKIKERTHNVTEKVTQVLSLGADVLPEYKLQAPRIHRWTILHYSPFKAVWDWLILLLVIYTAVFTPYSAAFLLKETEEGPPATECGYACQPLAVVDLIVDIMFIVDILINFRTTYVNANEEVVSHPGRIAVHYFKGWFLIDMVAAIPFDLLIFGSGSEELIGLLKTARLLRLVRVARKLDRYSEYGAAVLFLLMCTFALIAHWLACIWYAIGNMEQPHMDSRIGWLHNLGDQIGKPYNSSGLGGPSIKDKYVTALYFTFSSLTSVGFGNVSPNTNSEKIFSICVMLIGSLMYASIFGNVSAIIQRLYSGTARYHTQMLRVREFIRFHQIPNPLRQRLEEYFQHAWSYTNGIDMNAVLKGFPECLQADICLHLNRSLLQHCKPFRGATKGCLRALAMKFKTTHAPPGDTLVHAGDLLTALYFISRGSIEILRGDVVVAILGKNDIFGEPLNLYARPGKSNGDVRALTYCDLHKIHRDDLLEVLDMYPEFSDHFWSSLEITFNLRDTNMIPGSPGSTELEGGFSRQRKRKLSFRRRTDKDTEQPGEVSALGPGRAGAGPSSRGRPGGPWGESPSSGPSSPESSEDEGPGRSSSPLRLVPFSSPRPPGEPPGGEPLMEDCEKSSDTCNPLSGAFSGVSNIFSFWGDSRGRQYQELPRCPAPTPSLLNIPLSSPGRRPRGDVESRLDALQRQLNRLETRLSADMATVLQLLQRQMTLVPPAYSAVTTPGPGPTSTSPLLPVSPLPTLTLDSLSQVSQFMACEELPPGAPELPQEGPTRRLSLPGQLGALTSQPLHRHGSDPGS

The assay concerns the target Voltage-gated inwardly rectifying potassium channel KCNH2 (Homo sapiens) (UniProt Q12809). The experiment in a line: modulators restoring hERG flux under dofetilide – cell-based, thallium flux, duplicate retest, dofetilide IC70, confirmation (AID 1835). The settings on record: hERG cell line, FluxOR thallium flux, dofetilide-blocked; at 10 µM; stronger effect = higher value. In general terms: The hERG channel carries a current that helps repolarise heart muscle cells.
For the compound `CC(NC(=O)c1ccc(F)cc1)c1ccc2c(c1)CCCC2` (stereo unspecified), the activity increase over dofetilide control, less the hit threshold is -12%. As to `C/C(=N\NC(=S)Nc1c(C)cccc1C)c1cc2ccccc2o1`, the activity increase over dofetilide control, less the hit threshold was -5%. Then `COC(=O)c1c(NS(=O)(=O)Cc2ccccc2)sc2c1CCCC2`, with 31% (active); and `Cc1sc2ncnc(SCC(=O)NC(=O)c3cccn3C)c2c1C`, with 2% (active); and `O=C(Nc1ccccc1C(=O)O)c1cccc(NC(=O)c2ccco2)c1`, with -3%. Then `Cc1ccc(CN2CCN(CC(=O)NC(C)c3ccc4c(c3)OCCO4)C2=O)cc1` (stereo unspecified), with -9%. Then `CCCCCCc1cc2cc(-c3nnc(-c4ccccc4O)o3)c(=O)oc2cc1O`, with -16%; and `CCCN(CCC)C(=S)NC(=O)c1ccc(Cl)cc1Cl`, with 60% (active). In the case of `O=C1c2ccccc2C(=O)N1c1cccnc1`, the activity increase over dofetilide control, less the hit threshold was -12%. On to `CC(C)Cn1c(=S)[nH]c2cc(Cl)ccc21`, for which the activity increase over dofetilide control, less the hit threshold was 5% (active). With `CCCCCCc1c(O)nc(SCC(=O)O)[nH]c1=O`, the activity increase over dofetilide control, less the hit threshold is -16%. `C=CCNc1sc(C(=O)C(C)(C)C)c(N)c1C#N`: the activity increase over dofetilide control, less the hit threshold was -14%.

As to `CC1Oc2ccccc2N(CC(=O)N2CCCCCC2)C1=O` (stereo unspecified), the activity increase over dofetilide control, less the hit threshold is -19%.

For `CN(C(=O)CSc1ncnc2sc(-c3ccccc3)cc12)C1CCS(=O)(=O)C1` (stereo unspecified), the activity increase over dofetilide control, less the hit threshold is 82% (active).

As for `CCc1ccc(NC(=S)Nc2cccc(OC)c2)cc1`, the activity increase over dofetilide control, less the hit threshold was -26%. The same measure for `CSC(=S)N/N=C(\C)c1ccccc1`: 35% (active); for `Cc1ccc(-c2nc3c(Cl)cc(Cl)cc3c(=O)n2O)cc1`: 83% (active); for `Cc1cccc(OCC(=O)NCc2nc(-c3ccccc3)no2)c1`: -13%.

For the compound `Nc1nc2n(n1)C(=O)CC(c1ccc(Cl)cc1)N2` (stereo unspecified), the activity increase over dofetilide control, less the hit threshold is -10%. Then `COc1ccc(Cl)cc1N(C)C(=O)CCNC(=O)Cn1cnc2ccccc2c1=O`, with -11%; and `COCCNC(=O)C1CCN(S(=O)(=O)N2CCC3(CC2)OCCO3)CC1`, with -21%.

Turning to `Cc1cc(C(F)(F)F)n(-c2ccc(N)cc2)n1`, the activity increase over dofetilide control, less the hit threshold is -5%. On to `CC(C)CNC(=S)NC(=O)c1ccc(Cl)cc1`, for which the activity increase over dofetilide control, less the hit threshold is 19% (active).

In the case of `CCc1nnc(NC(=O)C2CCCCN2S(=O)(=O)c2ccccc2)s1` (stereo unspecified), the activity increase over dofetilide control, less the hit threshold was -16%.

Regarding `COc1ccc(NC(=S)Nc2ccccn2)cc1`, the activity increase over dofetilide control, less the hit threshold was -11%.

Consider `CCOC(=O)C(=CNc1cc(C)nn1C(C)(C)C)C(=O)OCC`, for which the activity increase over dofetilide control, less the hit threshold is 2% (active). Then `O=C(NC(=S)N(CCc1ccccc1)CCc1ccccc1)c1ccco1`, with 53% (active). Regarding `CCOC(=O)C1=C(O)c2ccccc2C(=O)/C1=C\c1ccc(CC)cc1`, the activity increase over dofetilide control, less the hit threshold was 28% (active). With `C=CCn1c2ccccc2c(=O)c2cc(C#Cc3ccsc3)ccc21`, the activity increase over dofetilide control, less the hit threshold is 17% (active).

On to `Cn1c(O)c(N=NC(=S)Nc2ccccc2F)c2cc(S(=O)(=O)N3CCOCC3)ccc21`, for which the activity increase over dofetilide control, less the hit threshold was -22%. With `CCCN(CC(=O)Nc1ccccc1C)C(=O)CCl`, the activity increase over dofetilide control, less the hit threshold is -13%. As to `CC(C)(C)NC(=O)C(=O)NNC(=O)c1ccc(C(C)(C)C)cc1`, the activity increase over dofetilide control, less the hit threshold was 38% (active). Regarding `CCOc1cc(-n2ncc(C#N)c2N)nc(SC)n1`, the activity increase over dofetilide control, less the hit threshold was -12%.

As to `Cc1nn(-c2ccc(Cl)nn2)c(=O)c2ccccc12`, the activity increase over dofetilide control, less the hit threshold was -12%. As to `CCOc1ccc2nc(/N=C/c3nc(-c4ccc(Br)cc4)oc3O)sc2c1`, the activity increase over dofetilide control, less the hit threshold was 11% (active). `CN(C)c1oc(-c2ccccc2[N+](=O)[O-])nc1C#N`: the activity increase over dofetilide control, less the hit threshold was -15%. Then `C=CCn1c(SCC(=O)NCC2CCCO2)nnc1-c1ccccc1` (stereo unspecified), with -1%; and `O=C(Nc1nc2c(F)cc(F)cc2s1)C1COc2ccccc2O1` (stereo unspecified), with -6%. Turning to `COc1ccc(N(CC(=O)N2CCN(Cc3ccccc3)CC2)S(C)(=O)=O)cc1`, the activity increase over dofetilide control, less the hit threshold was -16%. For `Oc1ccc(N2CCN(C(c3cccnc3)c3nnnn3Cc3ccccc3)CC2)cc1` (stereo unspecified), the activity increase over dofetilide control, less the hit threshold was 0%. As to `O=C(CSc1nc2ccccc2o1)NCc1n[nH]c(=O)c2ccccc12`, the activity increase over dofetilide control, less the hit threshold is -4%. On to `O=C(c1ccccc1)N1CCc2ccccc21`, for which the activity increase over dofetilide control, less the hit threshold was -6%. In the case of `CCOC(=O)c1nnn(CC(=O)Nc2ccccc2OC)c1C(=O)OCC`, the activity increase over dofetilide control, less the hit threshold is -3%. As to `CCOc1cc(/C=C2/C(=O)ON=C2C)ccc1O`, the activity increase over dofetilide control, less the hit threshold was -22%. Regarding `CCCN1Cc2cccc(C(=O)NCc3cccs3)c2C1=O`, the activity increase over dofetilide control, less the hit threshold was -21%.

For `CCOC(=O)c1sc2nc(C)[nH]c(=S)c2c1C`, the activity increase over dofetilide control, less the hit threshold was 21% (active).

Regarding `COc1ccc(C(=O)CSc2nnc3ccc(-c4ccccn4)nn23)cc1`, the activity increase over dofetilide control, less the hit threshold was -11%. As for `Cc1ccc(NC(=O)C2C3CCC(O3)C2C(=O)O)cc1C` (stereo unspecified), the activity increase over dofetilide control, less the hit threshold was -1%. Take `COCCNC(=O)C(c1ccncc1)N(C(=O)Cn1nnc2ccccc21)c1ccc(OC)cc1` (stereo unspecified): the activity increase over dofetilide control, less the hit threshold was -9%. Regarding `COc1cc(CCC(=O)NNC(=O)c2ccc(C)cc2)cc(OC)c1OC`, the activity increase over dofetilide control, less the hit threshold was -3%. `COC(=O)C(C)Sc1nnc(Cc2cc(=O)[nH]c(=O)[nH]2)n1-c1cccc(OC)c1` (stereo unspecified): the activity increase over dofetilide control, less the hit threshold was -17%.

Source of the values: PubChem BioAssay AID1835 (Johns Hopkins Ion Channel Center, 2009).
